Results: PubChem BioAssay (NCATS)
Inconclusive results are not listed. Calls of active or inactive are those of the source. Calls come from the whole dose curve; as a rule, active = well fitted activation curve with a large enough effect; inconclusive = small, poorly fitted or top-dose-only effect; inactive = no such curve, though single readings can be large or run the other way.

Biological target: Rap guanine nucleotide exchange factor 3 (Homo sapiens) (UniProt O95398)
Assay: Confirmatory qHTS for agonist of cAMP-regulated guanine nucleotide exchange factor 3 (EPAC1) (AID 1645881);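 note: EPAC1 catalysed release of BODIPY-GDP from Rap1B seen as fluorescence loss; 100% = effect of cAMP agonist control; nearly all actives have a fitted effect of over 75% in size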
Details: EPAC1 Rap1B BODIPY-GDP exchange fluorescence; series mostly up to 154 µM; activation: at the top concentration

Chain of Rap guanine nucleotide exchange factor 3 (Homo sapiens) (O95398 whole entry, looked up): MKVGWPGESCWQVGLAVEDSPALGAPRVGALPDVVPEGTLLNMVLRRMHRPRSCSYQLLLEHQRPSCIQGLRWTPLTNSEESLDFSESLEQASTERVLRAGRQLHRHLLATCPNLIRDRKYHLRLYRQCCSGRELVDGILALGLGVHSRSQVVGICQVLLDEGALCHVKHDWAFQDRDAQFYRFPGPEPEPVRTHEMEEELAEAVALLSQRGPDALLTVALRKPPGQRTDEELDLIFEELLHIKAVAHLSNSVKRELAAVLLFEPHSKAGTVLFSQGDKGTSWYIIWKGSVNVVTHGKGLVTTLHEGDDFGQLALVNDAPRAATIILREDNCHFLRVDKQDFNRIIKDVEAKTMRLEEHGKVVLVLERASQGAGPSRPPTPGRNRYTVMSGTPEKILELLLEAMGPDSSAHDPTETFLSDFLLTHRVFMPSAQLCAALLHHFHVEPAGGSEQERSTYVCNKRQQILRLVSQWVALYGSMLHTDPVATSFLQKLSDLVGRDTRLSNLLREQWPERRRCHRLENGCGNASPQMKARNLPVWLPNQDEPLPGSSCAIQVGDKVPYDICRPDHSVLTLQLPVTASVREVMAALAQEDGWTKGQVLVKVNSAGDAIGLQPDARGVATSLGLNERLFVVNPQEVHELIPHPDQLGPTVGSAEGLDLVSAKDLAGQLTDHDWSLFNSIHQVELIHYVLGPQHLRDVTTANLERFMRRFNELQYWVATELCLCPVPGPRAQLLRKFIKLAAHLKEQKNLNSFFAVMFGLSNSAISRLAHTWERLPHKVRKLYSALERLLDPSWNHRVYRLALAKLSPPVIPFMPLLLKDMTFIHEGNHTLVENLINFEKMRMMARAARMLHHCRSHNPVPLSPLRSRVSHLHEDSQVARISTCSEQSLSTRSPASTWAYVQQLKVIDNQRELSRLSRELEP

activation, inactive:
COc1cc(O)c(C(C)=O)c2c1C=CC(C)(C)O2 21.5%
COCCCn1c(=O)/c(=C\c2ccccc2OC(C)C)s/c1=C(/C#N)C(=O)Nc1ccc(C(=O)O)cc1 -0.421%
COC(=O)c1ccc2nc(-c3ccc(F)cc3)c(Cc3ccc(C)cc3)n2c1 0.544%
Cc1ccc(NC(=O)CN2C(=O)S/C(=C\c3cccn3-c3cccc(C(=O)O)c3)C2=O)cc1C 12.1%
COc1ccc(N2Cc3cccc(C(=O)Nc4ccc(C(C)C)cc4)c3C2=O)cc1 -4.12%
CN(C)S(=O)(=O)c1ccc(N2CCCC2)c(C(=O)NCC2COc3ccccc3O2)c1 (stereo not given) 6.5%
CCC1=NN2C(=N)/C(=C/c3ccc(OS(=O)(=O)c4ccccc4)cc3)C(=O)N=C2S1 10.3%
CCCn1cc(SCC(=O)NCc2ccc3c(c2)OCO3)c2ccccc21 8.27%
CCOC(=O)C1CCN(c2c(C(=O)c3ccc(C)cc3)cnc3ccc(F)cc23)CC1 5.2%
O=C(CSc1nc2ccc(Cl)cc2[nH]1)N1CCN(C(=O)c2ccco2)CC1 6.45%
O=C(CSc1nc(O)cc(=O)n1-c1ccccc1)Nc1nc2ccccc2s1 2.13%
CCn1c(=O)c2sccc2n2c(CCCC(=O)N3CCN(c4cc(Cl)ccc4C)CC3)nnc12 -10.1%
O=C(O)/C=C\C(=O)Nc1ccccc1C#Cc1ccc(Br)cc1 6.1%
COc1cccc(C(=O)Nc2ccc(NC(=O)c3ccco3)c(Cl)c2)c1 -2.09%
O=C(NC1CCCCC1)C(c1ccc(-c2ccccc2)cc1)n1c(=O)c(-c2ccco2)nc2ccccc21 (stereo not given) 12.1%
CC(C)N(Cc1ccccc1)C(=O)c1nc(-c2ccc(Cl)cc2)n2c1CCCCC2 7.49%
COc1cccc(/C=C2\SC(=S)NC2=O)c1OS(=O)(=O)c1ccc(NC(C)=O)cc1 9.05%
CC[C@@H]1CC=C[C@H]2[C@H]1C(=O)N(Cc1ccccc1)[C@H]2c1ccc(OC)c(Cl)c1 14.7%
CN(C)c1ccc(-c2[nH][nH]c(=O)c2NC(=O)c2ccccn2)cc1 11.1%
Cc1cc(CSc2ccc(Cl)cc2)ccc1N 12.8%
O=C(/C=C/c1ccccc1Cl)c1ccc(O)cc1 13%
CCOC(=O)C1=C(C)NC(C)=C(C(=O)OCC)C1c1cccc([N+](=O)[O-])c1 20.6%
CCc1nc2c(OCc3ccc(C(F)(F)F)cc3)cccn2c1N(C)C(=O)c1ccc(C)cc1 -11%
CCCS(=O)(=O)c1c(S(=O)(=O)CCC)c2cnccn2c1C(=O)c1ccc(CC)cc1 7.09%
Cc1cccc(S(=O)(=O)Nc2ccc(S(=O)(=O)Nc3nccs3)cc2)c1 -4.22%
C[C@@]12C(=O)Nc3cc(F)ccc3C(=O)N1[C@H]1c3cc(Br)ccc3OC[C@@H]1[C@@H]2c1ccccc1 12.5%
CC1OC(CC(=O)O)CC2=C1C(=O)c1c(O)cccc1C2=O (stereo not given) 19%
CS/C(=C\C(=O)c1ccco1)Nc1ccccc1Cl 17.5%
O=C(CCCn1c(SCC(=O)c2ccc(O)c(O)c2)nc2ccccc2c1=O)NCC1CCCO1 (stereo not given) 8.35%
COc1ccccc1-c1oc2ccccc2c1C#CC(C)(C)O 17.2%
O=C(N/N=C/c1c(O)ccc2ccccc12)c1[nH]ncc1Br 21%
Cc1ccc(-c2nn(-c3ccccc3)cc2C=C2SC(=S)N(CCS(=O)(=O)O)C2=O)cc1 -0.0188%
COc1cc(NC(=O)c2cc3nc(-c4ccccc4)cc(-c4ccccc4)n3n2)cc(OC)c1OC 6.74%
Cc1ccccc1C(=O)Nc1sc2c(c1C(=O)N1CCCCC1)CCC(C)C2 (stereo not given) 9.45%
CC1=C(C(=O)Nc2ccccc2)C(c2ccc(Cl)cc2)n2c(s/c(=C/c3cccc(OCC(=O)O)c3)c2=O)=N1 (stereo not given) -2.33%
COc1ccc2c(c1)Cc1sc(NC(=O)c3ccccc3C)nc1-2 14.4%
COc1cccc(C(=O)Nc2nnc(-c3ccccc3)s2)c1OC -5.99%
O=C(N/N=C/c1ccc(O)c(O)c1)c1ccc(CSc2cccc3cccnc23)cc1 11.6%
COc1ccc(N(CC(=O)NC2CCCCCCC2)S(=O)(=O)c2c(C)nn(C)c2C)cc1 -3.87%
CC(NS(=O)(=O)OCC(Cl)(Cl)Cl)c1ccc(Br)cc1 (stereo not given) 13.3%
